# Measured values: PubChem BioAssay (EPA / NIEHS)
# Where a structure was tested more than once in an assay, its records may differ in their call. The source made the active and inactive calls. The calls were made as follows: active = hit-call score of the fitted dose curve at least 0.9, where 1 is the maximum; inactive = score below 0.9.
# Test: CCTE_Shafer_MEA_dev_burst_rate: CCTE's Neural Network Formation Assay for Burst Rate, Shafer Lab (AID 2284042)
# Procedure: CCTE_Shafer_MEA_dev assay is conducted using Axion Biosystems 48 well microelectrode array (MEA) plates and Maestro recording system. Each well of the MEA plate contains a grid of 16 microelectrodes embedded in the culture surface. Electrically active cells, such as neurons, can be cultured over the electrodes, and electrical activity in these cells can be recorded extracellularly. The spontaneous firing of neurons is captured from each electrode on a microsecond timescale providing both temporally and spatially precise data. […] The CCTE_Shafer_MEA_dev assay uses primary cultures of rat cortical neurons. Recordings are made on days post-plating 5, 7, 9 and 12. As these cultures mature over time, neural networks develop functional activity and form cohesive networks in which electrical activity can be highly coordinated. CCTE_Shafer_MEA_dev_burst_rate is 1 of 19 assay components of the CCTE_Shafer_MEA_dev assay. It measures the frequency of single-electrode bursts (temporally-clustered groups of action potential firing) as the total number of bursts divided by the length of the recording in a microelectrode array (MEA) using Axion Biosystems Maestro 768 channel amplifier with the AxIS adaptive spike detector. The mean bursting rate is averaged across the active electrodes to report a well-mean value. To collapse across multiple recordings made on days post-plating 5, 7, 9 and 12, the trapezoidal area-under-the-curve of the component is calculated.Data from the assay component CCTE_Shafer_MEA_dev_burst_rate was analyzed into 1 assay endpoint. This assay endpoint, CCTE_Shafer_MEA_dev_burst_rate, was analyzed in the negative analysis fitting direction relative to DMSO as the negative control and baseline of activity. Using a type of functional reporter, gain or loss-of-signal activity can be used to understand electrical activity.
# On the day prior to culture, each well was coated thoroughly with 150 uL of 0.05% polyethyleneimine (PEI, Sigma Cat P3143) in 50 mM HEPES (Sigma Cat H7523) at a pH of 8. The plate was incubated at 37C for one hour. PEI was rinsed out with 500 uL of sterile water three times. Plates were stored at 4C until the day of culture. This culture was plated at a seeding density of 1.5 x 10^5 cells/well on a 48-well MEA plate, prepared as described above. Cells were administered via a 25 uL media/laminin ([…]; Sigma Cat L2020-1MG) drop directly onto the microelectrode array, as adding the cells with the laminin results in better attachment than pre-coating with laminin. After 2 hours, an additional 475 uL of cortical media was added and the cells returned to the incubator. Exposure starts at day 0 of plating and is continued over twelve days of network development until the experiment is terminated. Cells are fed with fresh medium on DIV 5 and 9, following the recordings on those days. The entire volume of media in the well is exchanged and any vehicle or compound treatment is renewed. Complete details are found in OP-NHEERL/ISTD/SBB/TJS/2015-03-r0 (available on request, email shafer.tim@epa.gov). Measurement of the electrical activity is non-invasive, and recordings can be made from the same plate over multiple different days of the culture. In cortical neurons, this allows for the measurement of extracellular action potentials over the period during which networks form in the MEA plate.
SMILES,AC50,outcome
CC1(C)[C@H](C(=O)O[C@H](C#N)c2cccc(Oc3ccccc3)c2)[C@@H]1C=C(Br)Br,3.86 µM (active),
C/C(=C/C=C/[C@@H](C)C(=O)O)[C@H]1CN[C@H](C(=O)O)[C@H]1CC(=O)O,0.131 µM (active),inactive
Cc1ccc(OP(=O)(Oc2ccc(C)cc2)Oc2ccc(C)cc2)cc1 (tested in a mixture with another compound),,inactive
O.O.O.O.O.[Cd+2].[Cd+2].[Cl-].[Cl-].[Cl-].[Cl-],0.188 µM (active),
CC(C)CCCCCCCOP(=O)(Oc1ccccc1)Oc1ccccc1,,inactive
Brc1ccc(Oc2ccc(Br)cc2Br)c(Br)c1,,inactive
C[n+]1ccc(-c2ccccc2)cc1,,inactive
CC1(C)C(C=C(Cl)c2ccc(Cl)cc2)C1C(=O)OC(C#N)c1ccc(F)c(Oc2ccccc2)c1 (stereo not given),9.91 µM (active),
CCCCC(CC)COC(=O)c1cc(Br)c(Br)c(Br)c1Br (stereo not given),,inactive
CC1(C)C(C=C(Cl)Cl)C1C(=O)O[C@H](C#N)c1cccc(Oc2ccccc2)c1 (stereo not given in full),1.95 µM (active),
CN1C(=O)CN=C(c2ccccc2)c2cc(Cl)ccc21,,inactive
CP(=O)(O)CCC(N)C(=O)O (stereo not given),,inactive
CC1(C)[C@H](C=C(Cl)Cl)[C@@H]1C(=O)O[C@@H](C#N)c1cccc(Oc2ccccc2)c1,,inactive
Cn1nc(C(F)(F)F)c(CS(=O)(=O)C2=NOC(C)(C)C2)c1OC(F)F,,inactive
[Cd+2].[Cl-].[Cl-],0.461 µM (active),
CC(=O)[O-].CC(=O)[O-].O.O.O.[Pb+2],,inactive
NCCc1cc(O)c(O)cc1O,,inactive
O=C(O)CNCP(=O)(O)O,,inactive
COP(=O)(OC)SCN1C(=O)c2ccccc2C1=O,,inactive
CP(=O)(O)CC[C@H](N)C(=O)O,,inactive

SMILES,AC50,outcome
CC1(C)[C@H](C=C(Cl)Cl)[C@H]1C(=O)OCc1c(F)c(F)cc(F)c1F,23.7 µM (active),
c1ccc2cc3c(cc2c1)-c1cccc2cccc-3c12,,inactive
c1ccc2c(c1)cc1ccc3cccc4ccc2c1c34,,inactive
C=CCN1CC[C@]23c4c5ccc(O)c4O[C@H]2C(=O)CC[C@@]3(O)[C@H]1C5,,inactive
O=[As]O,2.42 µM (active),
CCOP(=O)(OCC)OC(Cl)C(Cl)(Cl)Cl (stereo not given),0.945 µM (active),
CCC1(c2ccccc2)C(=O)NC(=O)NC1=O,,inactive
CCOP(=O)(OCC)SCSC(C)(C)C,,inactive
CCOP(=S)(OCC)SCS(=O)C(C)(C)C (stereo not given),,inactive
[CH3][Sn]([CH3])[CH3],0.559 µM (active),
C#CCN(C)[C@H](C)Cc1ccccc1,,inactive
CC(=O)[O-].[Tl+],,inactive
CCC[CH2][Sn]([CH2]CCC)([CH2]CCC)[O][Sn]([CH2]CCC)([CH2]CCC)[CH2]CCC,0.0291 µM (active),
COC(=O)[C@H]1[C@@H](OC(=O)c2ccccc2)C[C@@H]2CC[C@H]1N2C,,inactive
CNC(=N[N+](=O)[O-])NCC1CCOC1 (stereo not given),,inactive
CCOP(=O)(Oc1cnc(C(C)(C)C)nc1)OC(C)C (stereo not given),,inactive
CC1(C)[C@@H](C=C(Cl)Cl)[C@@H]1C(=O)O[C@@H](C#N)c1ccc(F)c(Oc2ccccc2)c1,,inactive
[CH3][Hg][Cl],0.207 µM (active),
CC1CCCC1.[C-]#[O+].[C-]#[O+].[C-]#[O+].[Mn],,inactive
